# Where a name gives a salt, the structure may show the parent alone.
# Tested on: Danio rerio larvae (5 dpf)
# Assay: 1-h baseline activity (% time moving, periods 1-6) minus DMSO control (percentage points); higher = more locomotor activity than DMSO larvae
# Settings: 10 µM; exposure time: 3 h pre-incubation + 3 h imaging
# Protocol: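 Wild-type 5 dpf zebrafish larvae (n=48 per drug, 96-well plates, 28.5 °C) were exposed to Tocris FDA-approved library compounds at 10 µM (0.1% DMSO) for 3 h before and 3 h during imaging. Images were taken every 6 s during visual and acoustic stimuli, and larvae were tracked with Z-LaP Tracker. Each measure is the treated-group mean minus the DMSO control mean (n=844), in percentage points. This mapping covers compounds with 5-character plate codes.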
row,Compound,1-h baseline activity
1,N#C[C@@H]1C[C@@H]2C[C@@H]2N1C(=O)[C@@H](N)C12CC3CC(CC(O)(C3)C1)C2 [Saxagliptin hydrochloride],2.3
2,CN(C)C(=N)NC(=N)N [Metformin hydrochloride],-8.39
3,C#CCN[C@@H]1CCc2ccccc21 [Rasagiline mesylate],4.3
4,OCc1cc(C(O)CNCCCCCCOCCCCc2ccccc2)ccc1O (configuration not stated) [Salmeterol xinafoate],12.2
5,Cc1cc2c(s1)Nc1ccccc1N=C2N1CCN(C)CC1 [Olanzapine],6.18
6,CN[C@H]1CC[C@@H](c2ccc(Cl)c(Cl)c2)c2ccccc21 [Sertraline hydrochloride],-24
7,CCCCCCCN(CC)CCCC(O)c1ccc(NS(C)(=O)=O)cc1 (configuration not stated) [Ibutilide hemifumarate],-6.03
8,COc1ccccc1OCC(O)CN1CCN(CC(=O)Nc2c(C)cccc2C)CC1 (configuration not stated) [Ranolazine dihydrochloride],8.63
9,O=C1CCc2ccc(OCCCCN3CCN(c4cccc(Cl)c4Cl)CC3)cc2N1 [Aripiprazole],6.58
10,COc1cc([C@@H]2c3cc4c(cc3[C@@H](O[C@@H]3O[C@@H]5CO[C@@H](C)O[C@H]5[C@H](O)[C@H]3O)[C@H]3COC(=O)[C@H]23)OCO4)cc(OC)c1O [Etoposide],4.86
11,CC(=O)Nc1ccc(O)cc1 [Acetaminophen],6.48
12,CNS(=O)(=O)Cc1ccc2[nH]cc(CCN(C)C)c2c1 [Sumatriptan succinate],9.45
13,COc1ccccc1Oc1c(NS(=O)(=O)c2ccc(C(C)(C)C)cc2)nc(-c2ncccn2)nc1OCCO [Bosentan],1.43
14,OC(c1cc(C(F)(F)F)nc2c(C(F)(F)F)cccc12)C1CCCCN1 (configuration not stated) [Mefloquine hydrochloride],-2.24
15,COCCc1ccc(OCC(O)CNC(C)C)cc1 (configuration not stated) [Metoprolol tartrate],3.15
16,O=C(O)C[C@H](O)C[C@H](O)/C=C/c1c(C2CC2)nc2ccccc2c1-c1ccc(F)cc1 [Pitavastatin calcium],-1.53
17,CCCc1nn(C)c2c(=O)[nH]c(-c3cc(S(=O)(=O)N4CCN(C)CC4)ccc3OCC)nc12 [Sildenafil citrate],-12.4
18,C[C@H]1O[C@H](O[C@H]2[C@H](O)[C@@H](O)[C@@H](O[C@H]3[C@H](O)[C@@H](O)C(O)O[C@@H]3CO)O[C@@H]2CO)[C@H](O)[C@@H](O)[C@@H]1N[C@H]1C=C(CO)[C@@H](O)[C@H](O)[C@H]1O (some centres not stated) [Acarbose],-1.61
19,O=c1n(CCCN2CCN(c3cccc(Cl)c3)CC2)nc2ccccn12 [Trazodone hydrochloride],-3.8

row,Compound,1-h baseline activity
1,COc1cc(N)c(Cl)cc1C(=O)NC1CCN(CCCOc2ccc(F)cc2)CC1OC (configuration not stated) [Cisapride],-0.963
2,Clc1ccc2nsnc2c1NC1=NCCN1 [Tizanidine hydrochloride],-14
3,CNCc1ccc(-c2[nH]c3cc(F)cc4c3c2CCNC4=O)cc1 [Rucaparib camsylate],-14.5
4,NS(=O)(=O)c1cc2c(cc1Cl)NC(C1CC3C=CC1C3)NS2(=O)=O (configuration not stated) [Cyclothiazide],0.814
5,CC(C)OC(=O)C(C)(C)Oc1ccc(C(=O)c2ccc(Cl)cc2)cc1 [Fenofibrate],6.92
6,CNC(=O)c1cc(Oc2ccc(NC(=O)Nc3ccc(Cl)c(C(F)(F)F)c3)cc2)ccn1 [Sorafenib],-0.439
7,CCc1nc(N)nc(N)c1-c1ccc(Cl)cc1 [Pyrimethamine],-1.81
8,CC(C)COCC(CN(Cc1ccccc1)c1ccccc1)N1CCCC1 (configuration not stated) [Bepridil hydrochloride],-2.55
9,CC[C@H]1OC(=O)[C@H](C)[C@@H](O[C@H]2C[C@@](C)(OC)[C@@H](O)[C@H](C)O2)[C@H](C)[C@@H](O[C@@H]2O[C@H](C)C[C@H](N(C)C)[C@H]2O)[C@](C)(O)C[C@@H](C)CN(C)[C@H](C)[C@@H](O)[C@]1(C)O [Azithromycin],-12
10,CC(=O)Oc1cc2c(s1)CCN(C(C(=O)C1CC1)c1ccccc1F)C2 (configuration not stated) [Prasugrel],-2.32
11,NC(=O)OCC(COC(N)=O)c1ccccc1 [Felbamate],-2.82
12,OCCN1C[C@H](O)[C@@H](O)[C@H](O)[C@H]1CO [Miglitol],-2.34
13,C[C@@H]1C[C@H]2[C@@H]3CCC4=CC(=O)C=C[C@]4(C)[C@@]3(F)[C@@H](O)C[C@]2(C)[C@@]1(O)C(=O)CO [Dexamethasone],15.7
14,CC(C)(C(=O)O)c1ccc(C(O)CCCN2CCC(C(O)(c3ccccc3)c3ccccc3)CC2)cc1 (configuration not stated) [Fexofenadine hydrochloride],5.08
15,CN(C)CCc1c[nH]c2ccc(C[C@H]3COC(=O)N3)cc12 [Zolmitriptan],6.44
16,COc1cc2nccc(Oc3ccc(NC(=O)C4(C(=O)Nc5ccc(F)cc5)CC4)cc3)c2cc1OC,15.1
17,CCCC1O[C@@H]2C[C@H]3[C@@H]4CCC5=CC(=O)C=C[C@]5(C)[C@H]4[C@@H](O)C[C@]3(C)[C@]2(C(=O)CO)O1 (some centres not stated) [Budesonide],3.74
18,N#Cc1ccc2[nH]cc(CCCCN3CCN(c4ccc5oc(C(N)=O)cc5c4)CC3)c2c1 [Vilazodone hydrochloride],-24.2

# — the supplement of paper PMC9950053
